From PubChem BioAssay
Only some compounds are listed: those with a hit (about 17% of all), similar ones and a draw of the others.
HepG2 viability: counter-screen for TGF-b inhibitors: cytotoxicity in HepG2 cells; HepG2 CAGA-GFP viability, ATP luminescence, 18 h; 0.76% of 410,000 active; Potency, µM (series often up to 46.1 µM), hits mostly cytotoxic
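HepG2 CAGA-GFP cells (1000/well, DMEM with 1% FBS) received compound, then TGF-beta at 500 pg/mL final, and were incubated 18 hours at 37 degrees C. Viability was read by CellTiter-Glo luminescence. Media-only wells were set as complete cell-killing and DMSO as no toxicity.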
TGFb SMAD3 inh: TGF-b pathway inhibition; HepG2 CAGA-GFP TGF-b/SMAD3 reporter, GFP fluorescence, 18 h; TGF-beta stimulated, 500 pg/mL final; Potency, µM (highest dose often 46.1 µM), usual class: inhibitors; 1.2% of 410,000 active; note: nearly all actives have a fitted effect of over 65% in size
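TGF-beta reporter screen: HEPG2 CAGA-GFP, 1% FBS, 500 pg/mL TGF-beta final, 18 h; per-cell GFP summed per well; curves fitted and categorized by class.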
TDP1 cell CPT: DT40-hTDP1 cell growth loss with CPT. Potency, µM (series often up to 46.2 µM), most hits filed as inhibitors. chicken DT40 Tdp1-/-;hTDP1 cells + 20 nM CPT, ATP luminescence, 48 h. 12% of 420,000 active; note: nearly all actives have a fitted effect of over 55% in size
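Cell growth measured by CellTiter-Glo luminescence after a minimum 48 h, 37 C compound exposure with 20 nM CPT in Tdp1-knockout DT40 cells stably expressing hTDP1, seeded 400/well; qHTS titration format.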
TDP1 cell noCPT: qHTS for Inhibitors of human tyrosyl-DNA phosphodiesterase 1 (TDP1): qHTS in cells in absence of CPT; AID 686978, 2013; 15% of 420,000 active; DT40 Tdp1-/- hTDP1 cells, no CPT, ATP luminescence, 48 h; Potency, µM (doses to about 46.2 µM), usual class: inhibitors; note: nearly all actives have a fitted effect of over 55% in size
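Cells were dispensed at 400 per well, compounds added by pin tool, plates incubated ≥48 hr at 37 °C, then CellTiter-Glo added for 30 min at room temperature before luminescence reading. Line: DT40 Tdp1-/- complemented with hTDP1; camptothecin omitted.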
S2 tox: reduces viability in counter-screen for ATXN expression inhibitors; S2 cells (HEK-293 line with an ATXN2-luciferase reporter) viability, CellTiter-Fluor protease fluorescence, 24 h; Potency, µM (highest dose often 56.7 µM), hits mostly cytotoxic; 0.49% of 400,000 active; AID 651635; note: nearly all actives have a fitted effect of over 40% in size
ATXN2 expr inh: reduces ATXN2 reporter expression in HEK-293 cells; AID 1745845; Potency, µM (titrated, usually from 57 µM), usual class: inhibitors; 0.72% of 360,000 active; HEK-293 ATXN2-luciferase reporter, luminescence, 24 h; note: nearly all actives have a fitted effect of over 55% in size
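qHTS (up to 57 uM final) was run with 24 h compound exposure of reporter cells at 37 °C. Each well was multiplexed: SteadyGlo luminescence measured ATXN2-luciferase expression after a fluorogenic Gly-Phe-AFC viability readout (25 uM final).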
Numbers stand for hits; i = inactive; ? = inconclusive; nt = no result given; ! = not active in a repeat; [ ] = remark or other dose. Calls come from the whole dose curve; as a rule, active = well fitted curve in the direction sought with a large enough effect; inconclusive = small, poorly fitted or top-dose-only effect, or another doubt; inactive = no such curve, though single readings can be large; an effect the other way counts as inactive or inconclusive.

SMILES	HepG2 viability	TGFb SMAD3 inh	TDP1 cell CPT	TDP1 cell noCPT	S2 tox	ATXN2 expr inh
COc1cc(OC)cc(C(=O)NCC(=O)N2CC=C(c3ccccc3)CC2)c1	i	i	3.3µM	4.6µM	i	i
O=C(Nc1ccc2nc(SCC(=O)N3CCOCC3)sc2c1)c1ccccc1Cl	i	?	?	18.4µM	nt	nt
COc1ccc(/C=C\c2onc(C)c2S(=O)(=O)N2CCC(C(=O)Nc3ccc(Cl)cc3)CC2)cc1	i	i	i	?	nt	nt
Nc1nc(N)c2[nH]c(-c3ccccc3)nc2n1	i	i	i	i	i	i
COc1ccc(/C=C/C(=O)OCC(=O)NCCC2=CCCCC2)cc1OC	i	i	?	16.4µM	i	i
O=C1C(Cl)=C(NCCc2ccccc2)C(=O)N1CCc1ccccc1	i	i	i	i	i	i
CCOc1cc(/C=N\Nc2ccc([N+](=O)[O-])cc2)ccc1OCC(=O)Nc1ccc(C)c(C)c1	i	i	23.1µM	14.6µM	i	i
CC(=O)Nc1ccc(Nc2ccc([N+](=O)[O-])cn2)cc1	i	i	?	9.2µM	i	i
CCN(CC)C(=O)[C@H]1C[C@H](CC(=O)NCCN2CCOCC2)C(=O)N2CCc3c([nH]c4cc(-c5ccco5)ccc34)[C@]12C	i	i	20.6µM	?	?	i
CCN(CC)CCN(C(=O)CCS(=O)(=O)c1ccccc1)c1nc2cc(OC)c(OC)cc2s1	i	?	?	?	?	i
CC(C)CNS(=O)(=O)c1ccc(OCC(=O)NCC2CCCO2)c(Cl)c1 (stereo not given)	i	i	i	i	i	i
CCOC(=O)C1=C(C)NC(C)=C(C(=O)OC)[C@H]1c1cccc([N+](=O)[O-])c1	i	?	26.6µM	23.7µM	nt	nt
Cc1cccc(-c2nnn3c2nc(NCc2ccccc2)c2ccccc23)c1	i	i	?	21µM	i	i
CC(C)c1ccc(NC(=O)C2Cc3c(-c4ccc(Cl)cc4)ccnc3O2)cc1 (stereo not given)	i	i	16µM	9.2µM	i	i
CCCCCN(CCCCC)c1ccc(/C=C/c2ccnc3ccccc23)cc1	i	i	?	12.6µM	nt	nt
COc1ccc(N2C3=C(CC4=C2CCCC4=O)C(=O)CCC3)cc1	i	i	?	?	i	i
CCn1c(SCC(=O)N2CCN(c3ccccc3)CC2)nnc1-c1ccoc1C	i	i	i	i	i	i
COc1ccccc1-c1cc(C(=O)NC2CCN(C)CC2)c2ccc(Cl)c(C)c2n1	i	i	11.6µM	20.6µM	i	i
CC(C)C(=O)Nc1cccc(C(=O)Nc2cc([N+](=O)[O-])ccc2Cl)c1	i	i	i	?	i	nt
Cc1c(Cl)cccc1NC(=S)N1CCCCCC1	i	?	?	18µM	i	i
COc1ccc(CNC(=O)C[C@H]2C[C@H](C(=O)N(C(C)C)C(C)C)[C@@]3(C)c4[nH]c5cc(-c6ccco6)ccc5c4CCN3C2=O)cc1OC	i	?	18.4µM	?	?	?
CCOc1ccccc1C1CC(=O)Nc2c1c(=O)n(C)c(=O)n2C (stereo not given)	i	i	i	i	i	i
COc1ccc(OC)c(NC(=O)NCCc2c[nH]c3ccccc23)c1	i	i	i	i	i	i
Cc1ccc(NC(=O)COn2nnc3ccc(S(=O)(=O)N(C)C)cc32)cc1F	i	i	?	?	?	i
COc1ccc(NS(=O)(=O)c2cc(C)ccc2OC)cc1OC	i	i	i	i	i	i
CC1=C(\C=C/C(C)=C/C=C\C(C)=C\C(=O)O)C(C)(C)CCC1	nt	nt	14.6µM!	11.6µM!	i	nt
O=c1[nH]c(/C=C/c2cccc3ccccc23)nc2ccccc12	i	i	?	?	nt	i
COc1cc(NC(=O)c2ccc(-c3ccc(F)c(F)c3)c3ccoc23)cc(OC)c1OC	i	i	4.11µM	4.11µM	?	i
CN1CCN(C(=S)Nc2ccccc2Cl)CC1	i	i	i	?	i	i
